Measured values taken from the supplement of paper PMC6992640.
± gives the standard deviation of the averaged measurements.

Legend:
Experiment in all cases: cell viability (% of vehicle); higher = less cytotoxic
HCI01 [1] = cells of a triple-negative basal-like breast cancer xenograft; settings: 1 µM; 72 h
UCD52 [2] = cells of a triple-negative basal-like breast cancer xenograft; settings: 1 µM; 72 h
WHIM2 [3] = cells of a triple-negative basal-like breast cancer xenograft; settings: 1 µM; 72 h
WHIM30 [4] = cells of a triple-negative basal-like breast cancer xenograft; settings: 1 µM; 72 h
HCI01 [5] = settings: 10 µM; 72 h
HCI03 = cells of an ER-positive luminal breast cancer xenograft; settings: 10 µM; 72 h
HCI09 = cells of a triple-negative luminal androgen receptor type breast cancer xenograft; settings: 10 µM; 72 h
HCI11 = cells of an ER-positive luminal breast cancer xenograft; settings: 10 µM; 72 h
HCI13 = cells of an ER-positive luminal breast cancer xenograft; settings: 10 µM; 72 h
HCI16 = cells of a triple-negative basal-like breast cancer xenograft; settings: 10 µM; 72 h
UCD52 [6] = settings: 10 µM; 72 h
WHIM2 [7] = settings: 10 µM; 72 h
WHIM30 [8] = settings: 10 µM; 72 h

SMILES | cell viability (HCI01 [1]) | cell viability (UCD52 [2]) | cell viability (WHIM2 [3]) | cell viability (WHIM30 [4]) | cell viability (HCI01 [5]) | cell viability (HCI03) | cell viability (HCI09) | cell viability (HCI11) | cell viability (HCI13) | cell viability (HCI16) | cell viability (UCD52 [6]) | cell viability (WHIM2 [7]) | cell viability (WHIM30 [8])
Cc1cn(-c2cc(NC(=O)c3ccc(C)c(Nc4nccc(-c5cccnc5)n4)c3)cc(C(F)(F)F)c2)cn1 [Nilotinib(AMN-107)] | 78.2 | 77.5 | 88 | 75.3 | 105 ± 61 | 79.8 | 90.1 ± 21 | 76.6 | 91.3 ± 13 | 92.1 | 47.83 ± 0.22 | 69.1 ± 7.7 | 75 ± 2.3
COc1ncc(-c2ccc3nccc(-c4ccnnc4)c3c2)cc1NS(=O)(=O)c1ccc(F)cc1F | 53 | 23.2 | 31.9 | 48 | 64.11 ± 0.34 | 65.6 | 26.64 ± 0.21 | 70.3 | – | 147 | 43.4 ± 1 | 49.7 ± 7.6 | 42.9 ± 2.3
CCC(NC(=O)C(C)NC)C(=O)N1CC(O)CC1Cc1c(-c2[nH]c3cc(F)ccc3c2CC2CC(O)CN2C(=O)C(CC)NC(=O)C(C)NC)[nH]c2cc(F)ccc12 (stereo not drawn) | 82.8 | 68.5 | 36.3 | 56.6 | 133 ± 5.6 | 99.5 | 146 ± 36 | 128 | – | 115 | 93.8 ± 8.2 | 114.1 ± 0.19 | 149 ± 20
C[C@H]1O[C@@H](O[C@H]2[C@@H](O)C[C@H](O[C@H]3[C@@H](O)C[C@H](O[C@H]4CC[C@@]5(C)[C@H](CC[C@@H]6[C@@H]5C[C@@H](O)[C@]5(C)[C@@H](C7=CC(=O)OC7)CC[C@]65O)C4)O[C@@H]3C)O[C@@H]2C)C[C@H](O)[C@@H]1O [Digoxin] | 50.6 | 25.3 | 138 | 25.7 | 35.2 ± 3 | 97.9 | 40.1 ± 17 | 69.2 | – | 45.8 | 66.6 ± 8.6 | 66.4 ± 7.6 | 41.4 ± 1.1
O=C1C=CC=CC1=C1NC(=C2C=CC=CC2=O)N(c2ccc(C(=O)O)cc2)N1 [Deferasirox] | 87.9 | 92 | 92.2 | 98.2 | 65.5 ± 9.3 | 129 | 62 ± 39 | 107 | 62.9 ± 16 | 101 | 77.7 ± 33 | 95.2 ± 25 | 70.1 ± 1.5
COc1cc(Nc2c(C#N)cnc3cc(OCCCN4CCN(C)CC4)c(OC)cc23)c(Cl)cc1Cl [Bosutinib (SKI-606)] | 61.1 | 30.4 | 55.4 | 68.4 | 48.4 ± 2.7 | 48 | 53.7 ± 33 | 101 | 71.4 ± 48 | 55.8 | 37.1 ± 4.8 | 36.7 ± 13 | 52.1 ± 9.3
C=CC(=O)Nc1cc(Nc2nccc(-c3cn(C)c4ccccc34)n2)c(OC)cc1N(C)CCN(C)C | 57.6 | 63 | 52.7 | 61.8 | 41.7 ± 1 | 39.9 | 50.4 ± 36 | 61.3 | 51.7 ± 3.8 | 60.7 | 30.1 ± 0.95 | 44.5 ± 7.7 | 41.7 ± 1.9
COCCn1c2c([n+](Cc3cnccn3)c1C)C(=O)c1ccccc1C2=O.[Br-] | 29.6 | 21.3 | 21.1 | 27 | 85.5 ± 29 | 48.3 | 28.3 ± 3.6 | 60.2 | 68.9 ± 8.8 | 82.5 | 53.9 ± 8.2 | 55.5 ± 2.3 | 62.3 ± 5.1
C=C1C(=CC=C2CCCC3(C)C2CCC3C(C)CCCC(C)C)CC(O)CC1O (stereo not drawn) [Alfacalcidol] | 72.3 | 59 | 51.8 | 91.3 | 31.7 ± 13 | 124 | 29.8 ± 8.2 | 70.1 | 52.6 ± 8.1 | 106 | 68.1 ± 0.89 | 49.9 ± 8.4 | 97.46 ± 0.87
Cl.Clc1ccccc1CN1CCc2sccc2C1 [Ticlopidine HCl] | 99.4 | 97.4 | 99.6 | 91.9 | 56.5 ± 32 | 108 | 82 ± 2.9 | 91.6 | 108 ± 34 | 97.2 | 62.5 ± 2.4 | 82.5 ± 24 | 89.7 ± 5.6
Nc1c(CC(=O)[O-])cccc1C(=O)c1ccccc1.O.[Na+] [Amfenac Sodium Monohydrate] | 97.6 | 93 | 115 | 99.5 | 56.6 ± 53 | 102 | 92.4 ± 14 | 92.6 | 114 ± 16 | 104 | 62.1 ± 8.9 | 82.7 ± 3.5 | 90.11 ± 0.73
Cc1ccc(NC(=O)c2ccc(CN3CCN(C)CC3)cc2)cc1Nc1nc(-c2cccnc2)cs1 [Masitinib (AB1010)] | 113 | 85.9 | 114 | 84.6 | 53.6 ± 6.1 | 68.7 | 20 ± 2.6 | 37.8 | 55.8 ± 12 | 93.6 | 49.9 ± 13 | 46.2 ± 8 | 146 ± 61
CNC(=O)c1cc(Oc2ccc(NC(=O)Nc3ccc(Cl)c(C(F)(F)F)c3)cc2)ccn1 [Sorafenib] | 107 | 67.7 | 92.6 | 78 | 43.2 ± 12 | 89.2 | 25.2 ± 2.9 | 52.4 | 33.2 ± 5.5 | 41.1 | 46 ± 1.8 | 42.7 ± 5.5 | 37 ± 2.4
COCCOC(=O)C1=C(C)NC(C)=C(C(=O)OCC=Cc2ccccc2)C1c1cccc([N+](=O)[O-])c1 (stereo not drawn) [Cilnidipine] | 111 | 95.4 | 97.7 | 103 | 93.8 ± 25 | 90.1 | 81.4 ± 20 | 81.7 | 66.6 ± 38 | 54.9 | 84 ± 6.8 | 41.1 ± 16 | 68.7 ± 1.3
COc1cc(C(=O)O)ccc1NC(=O)C1NC(CC(C)(C)C)C(C#N)(c2ccc(Cl)cc2F)C1c1cccc(Cl)c1F (stereo not drawn) | 95.1 | 89.1 | 99.1 | 91.3 | 63.9 ± 30 | 143 | 37.1 ± 9.3 | 118 | 60.9 ± 7.6 | 97.1 | 101 ± 6.1 | 44.9 ± 8.6 | 102 ± 14
CC(C)(C)c1ccc(C(=O)CCCN2CCC(OC(c3ccccc3)c3ccccc3)CC2)cc1 [Ebastine] | 94.4 | 87.5 | 107 | 83.4 | 83.8 ± 57 | 70.2 | 53.2 ± 39 | 81.2 | 31.9 ± 3.6 | 77.5 | 52.1 ± 4.6 | 52.3 ± 7.3 | 78.2 ± 9.7
CN1CCN(CCOc2cc(OC3CCOCC3)c3c(Nc4c(Cl)ccc5c4OCO5)ncnc3c2)CC1 [Saracatinib (AZD0530)] | 67.9 | 38.7 | 33.9 | 57.5 | 63.85 ± 0.43 | 48.7 | 68.3 ± 18 | 105 | 53 ± 1.4 | 69.1 | 43.8 ± 5.4 | 40.2 ± 11 | 84.6 ± 3.6
CC1(C)Cc2c(-c3ccccc3)c(-c3ccc(Cl)cc3)c(CC(=O)O)n2C1 [Licofelone] | 125 | 103 | 90.3 | 97.1 | 46.1 ± 16 | 99.4 | 31.5 ± 2.2 | 90.2 | 84.6 ± 0.91 | 89.5 | 86.3 ± 4 | 47.3 ± 7 | 88.4 ± 11
CCOc1nc2cccc(C(=O)OC(C)OC(=O)OC3CCCCC3)c2n1Cc1ccc(-c2ccccc2-c2nn[nH]n2)cc1 (stereo not drawn) [Candesartan Cilexetil] | 88.5 | 97.3 | 106 | 99.7 | 18.1 ± 12 | 94.5 | 18.3 ± 4.6 | 72.3 | 47.71 ± 0.052 | 75.3 | 74.3 ± 16 | 37.6 ± 6.6 | 128 ± 5.3
CNC(=O)c1cc(Oc2ccc(NC(=O)Nc3ccc(Cl)c(C(F)(F)F)c3)c(F)c2)ccn1.Cl [Regorafenib hydrochloride] | 104 | 71.5 | 104 | 98.7 | 56.2 ± 0.73 | 114 | 82.2 ± 10 | 65.5 | 36.7 ± 1.2 | 62.7 | 93.8 ± 11 | 97.7 ± 4.6 | 60.6 ± 32
CCCCCCCCc1ccc(CCC(N)(CO)CO)cc1.Cl [Fingolimod (FTY720)] | 97.7 | 87.9 | 92.2 | 84.3 | 28.9 ± 5.8 | 53.9 | 18.8 ± 3.1 | 33.8 | 52.3 ± 9.9 | 49.1 | 25.6 ± 1.3 | 77.9 ± 3.2 | 82.5 ± 15
COc1ccc(C[C@H](N)C(=O)N[C@@H]2[C@H](O)[C@H](n3cnc4c(N(C)C)ncnc43)O[C@@H]2CO)cc1.Cl.Cl [Puromycin dihydrochloride] | 93.8 | 22.3 | 86.9 | 76.8 | 28.6 ± 2.4 | 58.6 | 26.89 ± 0.082 | 33.4 | 51.1 ± 14 | 52 | 34.5 ± 0.59 | 42 ± 4.2 | 33.3 ± 2.3
O=C(c1ccc(F)c(F)c1Nc1ccc(I)cc1F)N1CC(O)(C2CCCCN2)C1 (stereo not drawn) [Cobimetinib] | 74.9 | 52.9 | 58.8 | 59.8 | 76.8 ± 21 | 80.6 | 64.7 ± 24 | 82.8 | 74.8 ± 0.28 | 63.2 | 42.65 ± 0.23 | 48.9 ± 3.3 | 78.2 ± 2.8
Clc1ccc(CSC(Cn2ccnc2)c2ccc(Cl)cc2Cl)cc1.O=[N+]([O-])O (stereo not drawn) [Sulconazole Nitrate] | 95.2 | 96.5 | 108 | 92.9 | 28.4 ± 6.5 | 77.3 | 24.5 ± 2.6 | 78.3 | 40.1 ± 3 | 74.1 | 35.2 ± 2.8 | 34.9 ± 8.5 | 119 ± 0.69
CC(Oc1cc(-c2cnn(C3CCNCC3)c2)cnc1N)c1c(Cl)ccc(F)c1Cl [(R)-Crizotinib] | 154 | 67.6 | 106 | 95.7 | 60 ± 23 | 135 | 24.8 ± 3.8 | 89.6 | 141.8 ± 0.89 | 41.9 | 23.1 ± 3.7 | 39.3 ± 3.3 | 125 ± 27
Cc1nc(Nc2ncc(C(=O)Nc3c(C)cccc3Cl)s2)cc(N2CCN(CCO)CC2)n1 | 78.6 | 39.7 | 67.7 | 55.6 | 59.7 ± 21 | 53.7 | 53.2 ± 2.6 | 60.3 | 40.2 ± 3.5 | 40.5 | 39.3 ± 3.5 | 39.3 ± 3.4 | 57.8 ± 1.2
CC(C)CC(NC(=O)C(NC(=O)c1cccc(-c2ccccc2)n1)C(C)O)B(O)O (stereo not drawn) | 55.2 | 25 | 132 | 22.5 | 76.8 ± 10 | 93.4 | 15.8 ± 2 | 171 | 40.5 ± 10 | 82.8 | 66 ± 0.77 | 42.8 ± 3.3 | 93.3 ± 3.5
